Assay [1] in a line: qHTS assay to identify small molecule agonists of the hypoxia (HIF-1) signaling pathway - cell viability counter screen (AID 1224844; calls by dose curve; note: nearly all actives have a fitted effect of over 50% in size). In short, it runs like this: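 Viability counter screen: HRE-bla ME-180 cells plated 5 hrs before compound addition, treated 17 hrs at 37C and 5% CO2, then CellTiter-Glo added after the FRET reporter read; luminescence after 30 min.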
(Quantitative high-throughput screening tests each substance at several concentrations.)

Assay [2] in a line: qHTS assay to identify small molecule agonists of the hypoxia (HIF-1) signaling pathway (AID 1224846; active = well fitted activation curve with a large enough effect in the signal ratio in the repeat runs, not every such curve was filed as active; the % refers to the signal ratio). In short, it runs like this:
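Agonist mode reporter screen. ME-180 cells stably expressing bla under HRE control received test compounds in DMSO for 17 hrs (37C, 5% CO2), and beta-lactamase activity was then detected with the CCF4-AM FRET substrate.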

Assay [3] is described as follows: qHTS assay to identify small molecule agonists of H2AX - cell viability counter screen (AID 1224847; calls by dose curve; note: nearly all actives have a fitted effect of over 30% in size; note: potency is the fitted concentration of half-maximal effect). In short, it runs like this: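 Cytotoxicity counter screen in wild-type CHO-K1 cells: a 3 hr compound treatment at 37C across 15 concentrations, followed by CellTiter-Glo luminescence to gauge viable cells.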
Assay [4] is described as follows: qHTS RealTime-Glo MT Cell Viability Assay in HepG2 cells - 24 hour (AID 1224867). Note: nearly all actives have a fitted effect of over 50% in size. In short, it runs like this:
(§1)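 Real-time, nonlytic viability: 600 HepG2 cells/well mixed with NanoLuc enzyme plus prosubstrate; 5 h settle, compound (DMSO) added by pintool; luminescence monitored over 40 h at 37 C.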

Assay [5] in a line: qHTS RealTime-Glo MT Cell Viability Assay in HEK293 cells - 32 hour (AID 1224868). Note: top concentration of the series differs between compounds; nearly all actives have a fitted effect of over 50% in size. In short, it runs like this:
(§2)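 Cells + reagent dispensed (600 cells/well, HEK293) → 5 h at 37 C/5% CO2 → 23 nL compound in DMSO pinned → 40 h at 37 C → luminescence read at 0, 8, 16, 24, 32, 40 h.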

Assay [6] can be described thus: A CellTox Green Cytotoxicity Assay to monitor cytotoxicity in HEK293 cells - 0 hour (AID 1224869). Note: nearly all actives have a fitted effect of over 50% in size. Note: potency is the fitted concentration of half-maximal effect. The method in brief: (§3)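 Dead-cell fluorescence measured kinetically: asymmetric cyanine dye, HEK293, 600 cells/well, 5 h settle, 23 nL cpd/DMSO, 37 C, reads 0–40 h every 8 h.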
Assay [7] is described as follows: qHTS RealTime-Glo MT Cell Viability Assay in HepG2 cells - 40 hour (AID 1224870). Note: nearly all actives have a fitted effect of over 50% in size. Note: potency is the fitted concentration of half-maximal effect. In short, it runs like this: (§4)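 HepG2 cells (600/well) mixed with RealTime-Glo MT reagent, settled 5 h at 37 C/5% CO2 before compound addition. Nonlytic NanoLuc luminescence from viable-cell prosubstrate reduction read repeatedly during 40 h treatment at 37 C.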
The nature of assay [8]: A CellTox Green Cytotoxicity Assay to monitor cytotoxicity in HEK293 cells - 40 hour (AID 1224871). Note: nearly all actives have a fitted effect of over 45% in size. Note: potency is the fitted concentration of half-maximal effect. The method in brief:
as §3

The nature of assay [9]: qHTS RealTime-Glo MT Cell Viability Assay in HEK293 cells - 16 hour (AID 1224872). The method in brief: as §2
A short description of assay [10]: qHTS RealTime-Glo MT Cell Viability Assay in HepG2 cells - 8 hour (AID 1224873). Note: nearly all actives have a fitted effect of over 55% in size. The method in brief:
as §4

The nature of assay [11]: qHTS RealTime-Glo MT Cell Viability Assay in HEK293 cells - 40 hour (AID 1224874). Note: nearly all actives have a fitted effect of over 50% in size. Conditions: RealTime-Glo luminescence; max response: hits give low values. In short, it runs like this: (§5)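 600 HEK293 cells per well, dispensed already mixed with RealTime-Glo MT reagents. Compound dosing came 5 h later. The same wells were read for luminescence at 0, 8, 16, 24, 32 and 40 h of exposure at 37 C.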

Assay [12] in a line: A CellTox Green Cytotoxicity Assay to monitor cytotoxicity in HEK293 cells - 24 hour (AID 1224875). Note: nearly all actives have a fitted effect of over 45% in size. Note: potency is the fitted concentration of half-maximal effect. In short, it runs like this: as §3
Assay [13] in a line: A CellTox Green Cytotoxicity Assay to monitor cytotoxicity in HepG2 cells - 16 hour (AID 1224876). Note: nearly all actives have a fitted effect of over 45% in size. The method in brief:
(§6)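 First, HepG2 cells (600/well) mixed with reagent were plated; second, after 5 h at 37 C they received compounds via pintool; third, fluorescence was measured at 0 h through 40 h at 8 h intervals.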

The nature of assay [14]: qHTS RealTime-Glo MT Cell Viability Assay in HepG2 cells - 32 hour (AID 1224877). Note: nearly all actives have a fitted effect of over 55% in size. In short, it runs like this: as §1
Assay [15] is described as follows: A CellTox Green Cytotoxicity Assay to monitor cytotoxicity in HepG2 cells - 24 hour (AID 1224878). Note: nearly all actives have a fitted effect of over 45% in size. Note: potency is the fitted concentration of half-maximal effect. The method in brief: as §6
A short description of assay [16]: A CellTox Green Cytotoxicity Assay to monitor cytotoxicity in HepG2 cells - 40 hour (AID 1224879). Note: nearly all actives have a fitted effect of over 40% in size. Note: potency is the fitted concentration of half-maximal effect. In short, it runs like this:
as §6

Assay [17] can be described thus: qHTS RealTime-Glo MT Cell Viability Assay in HEK293 cells - 0 hour (AID 1224880). In short, it runs like this:
as §5

The nature of assay [18]: qHTS assay to identify small molecule antagonists of the estrogen related receptor (ERR) signaling pathway from Tox21 library (AID 1224848). Note: nearly all actives have a fitted effect of over 50% in size. In short, it runs like this: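 Quantitative high-throughput format: ERR reporter cells (2,000/well) pre-incubated 6 h, treated 18 h at 37 C with compounds in DMSO alongside positive and negative controls, then read by ONE-Glo luminescence.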

Assay [19] in a line: qHTS assay to identify small molecule agonists of the estrogen related receptor (ERR) signaling pathway from Tox21 library (AID 1224849; calls by dose curve; note: nearly all actives have a fitted effect of over 15% in size). Conditions: ERR reporter cell line, ONE-Glo luciferase, 18 h. The method in brief: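 Quantitative HTS in agonist format: NTP ERR cell line, compounds transferred in DMSO after 6 h plating, 18 h incubation at 37 C, ONE-Glo luminescence endpoint.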

Several values for one entry are separate records, joined by “and”; a condition that tells them apart may be missing. Equal entries are not always repeated. Unmarked numbers belong to inactive results. Results filed as inconclusive are left out. Activity calls are given as the source filed them. Unless noted, calls come from the whole dose curve; as a rule, active = well fitted curve in the direction sought with a large enough effect in the repeat runs; inconclusive = weak or mixed curves; inactive = no such curve, though single readings can be large; an effect the other way counts as inactive or inconclusive.

From PubChem BioAssay (Tox21) come the findings set out here.
% is set by controls: 0 for no effect and ±100 for the full control effect.

Consider `Cc1ccc2c(C)cccc2c1`, for which the Potency entry in assay [1], in assay [3], in [4], in [5], in [6] and in assay [7] was “inactive” each time. In addition, the Potency entry in [8], in [9], in assay [10], in assay [12], in [13] and in assay [14] was “inactive” in each case. Also, the Potency result in assay [15] and in assay [16] was “inactive” each time. In addition, the result in [2] and in assay [17] was inactive. The max response in assay [11] was 4.4%.
Turning to `Nc1cccc2ccccc12`, the Potency result in assay [1], in assay [3], in assay [4], in assay [5], in assay [6] and in assay [7] was “inactive” each time. The Potency result in assay [8], in assay [9], in assay [10], in assay [12], in assay [13] and in assay [14] was “inactive” in each case. In addition, the Potency result in [15] and in [16] was “inactive” each time. Also, the call in assay [2] and in assay [17] was inactive. The max response in assay [11] is -9.7% and -1.99%.
As to `C[C@]12C=CC3=C4CCC(=O)C=C4CC[C@H]3[C@@H]1CC[C@@H]2O`, the Potency result in assay [1], in [4], in [5], in [6], in assay [7] and in [8] was “inactive” each time. Also, the Potency entry in assay [9], in [10], in assay [12], in [13], in assay [15] and in [16] was “inactive” throughout. In [3], the Potency was 89.2 µM (active) and 75.9 µM (active). For the same compound, the max response in assay [11] was -25.8%. Further, in assay [17], the compound was classed as inactive.
Turning to `CCOC(=O)c1cncn1C(C)c1ccccc1` (configuration not stated), the Potency entry in assay [1], in assay [3], in [18], in [4], in [5] and in [6] was “inactive” throughout. For the same compound, the Potency result in assay [7], in [8], in assay [9], in assay [10], in assay [12] and in assay [14] was “inactive” each time. For the same compound, the Potency entry in [15] and in [16] was “inactive” throughout. Moreover, the activity change, positive = activation in assay [19] (at 42.5 µM (top of the series)) is -0.608%. Moreover, the max response in assay [11] was 3.04%. In assay [17], the call was inactive.
As for `C=CCSSCC=C`, the Potency result in [1], in assay [3], in assay [4], in [5], in assay [7] and in [8] was “inactive” each time. Also, the Potency result in [9], in assay [10], in [12], in [13], in assay [14] and in [15] was “inactive” throughout. Further, the Potency result in assay [16] was “inactive”. In addition, the max response in assay [11] was 1.18%. Moreover, in assay [17], the result was inactive.
As to `CCCC[P+](CC)(CCCC)CCCC` (tested in a mixture with another compound), the Potency result in assay [1], in assay [3], in assay [4], in assay [6], in assay [7] and in [8] was “inactive” in each case. Moreover, the Potency entry in [10], in assay [13], in [14], in [15] and in assay [16] was “inactive” each time. Besides, the call in [2] and in assay [17] was inactive.
For `N#CC(C#N)=C(C#N)C#N`, the Potency entry in [1], in assay [3], in assay [18], in assay [4], in [5] and in assay [6] was “inactive” each time. In addition, the Potency result in assay [7], in assay [8], in [9], in assay [10], in assay [12] and in assay [13] was “inactive” each time. Moreover, the Potency result in assay [14], in assay [15] and in assay [16] was “inactive” in each case. In addition, the activity change, positive = activation in [19] (at 92.4 µM (top of the series)) was -1.38%. For the same compound, the max response in [11] is 20.6%. Besides, the result in [17] was inactive.
As for `COc1ccccc1N1CCNCC1`, the Potency entry in assay [1], in [3], in assay [4], in assay [5], in assay [6] and in assay [7] was “inactive” in each case. Also, the Potency result in assay [8], in assay [9], in assay [10], in assay [12], in assay [13] and in [14] was “inactive” throughout. The Potency entry in assay [15] and in assay [16] was “inactive” throughout. Besides, in [11], the max response was -1.42%. The outcome in [17] was inactive.
For the compound `C[N+](C)(C)CCOC(=O)C(O)(c1ccccc1)c1ccccc1`, the Potency result in assay [1], in assay [3], in [4], in assay [5], in [6] and in assay [8] was “inactive” each time. In addition, the Potency result in assay [9], in [12], in [13], in assay [15] and in assay [16] was “inactive” in each case. Besides, the Potency in assay [7] was 23.9 µM (active). Besides, the max response in [11] is 0.291%. For the same compound, in [17], the outcome was inactive.
As for `C[C@H](N)[C@H](O)c1ccc(O)c(O)c1`, the Potency result in assay [1], in [3], in assay [18], in assay [4], in assay [5] and in [7] was “inactive” each time. Further, the Potency result in assay [9] and in [14] was “inactive” throughout. Moreover, the Potency in assay [6] is 16.9 µM (active); in assay [8], 10.7 µM (active); in assay [12] it was 19 µM (active); in assay [15], 23.9 µM (active); in [16], 23.9 µM (active). In assay [11], the max response was -2.61%. In addition, the compound was classed as inactive in assay [17].
